According to PubChem BioAssay (NCATS):
Several values for one entry are separate records, joined by “and”; a condition that tells them apart may be missing. Equal entries are not always repeated. Results filed as inconclusive are left out. A call without a number means that no potency is given here. Activity calls are given as the source filed them. Calls follow the shape of the dose curve; as a rule, active = well fitted curve in the direction sought with a large enough effect; inconclusive = small, poorly fitted or top-dose-only effect, or another doubt; inactive = no such curve, though single readings can be large; an effect the other way counts as inactive or inconclusive.

Experiments:
[1] = qHTS of pediatric cancer cell lines to identify multiple opportunities for drug repurposing: Primary screen for A673 cells (AID 1347092); also: nearly all actives have a fitted effect of over 45% in size; also: potency is read from the fitted curve at half-maximal effect
Outline: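 A673 cells (500-1,000 cells/well in growth media) were pre-incubated 5 h at 37 degrees C, then exposed to compounds for 48 h. Viability was read as CellTiter-Glo luminescence; concentration-response curves came directly from the primary screen.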

[2] = qHTS of pediatric cancer cell lines to identify multiple opportunities for drug repurposing: Primary screen for SK-N-MC cells (AID 1347093); also: potency is read from the fitted curve at half-maximal effect
Outline: (§1)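 Metabolically active cells were quantified by ATP-dependent luminescence (CellTiter-Glo, 15 min at room temperature) following 48 h treatment. Cells had been plated at 500-1,000 per well and settled for 5 h beforehand.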

[3] = qHTS of pediatric cancer cell lines to identify multiple opportunities for drug repurposing: Primary screen for U-2 OS cells (AID 1347096); also: nearly all actives have a fitted effect of over 50% in size; also: potency is read from the fitted curve at half-maximal effect
Outline: (§2)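 Cells (500-1,000/well) in growth media were settled 5 h at 37 degrees C, then given compounds for 48 h. Viability was read as CellTiter-Glo luminescence. Primary runs used MIPE at 11 points (0.78 nM-46 µM) and NPC at 8 points (0.59 nM-46 µM); follow-ups used 11 points.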

[4] = qHTS of pediatric cancer cell lines to identify multiple opportunities for drug repurposing: Primary screen for SK-N-SH cells (AID 1347098); also: nearly all actives have a fitted effect of over 65% in size; also: potency is read from the fitted curve at half-maximal effect
Outline: (§3)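 Cells (500-1,000/well) rested 5 h, then received compounds for 48 h; metabolically active cells were measured by CellTiter-Glo luminescence. Final concentrations spanned up to 46 µM (MIPE, 11-point) or 0.59 nM-46 µM (NPC, 8-point) in primary screens, 11-point in follow-ups.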

[5] = qHTS of pediatric cancer cell lines to identify multiple opportunities for drug repurposing: Primary screen for BT-12 cells (AID 1347101); also: nearly all actives have a fitted effect of over 25% in size; also: potency is read from the fitted curve at half-maximal effect
Outline: as §3

[6] = qHTS of pediatric cancer cell lines to identify multiple opportunities for drug repurposing: Primary screen for OHS-50 cells (AID 1347103); also: nearly all actives have a fitted effect of over 40% in size; also: potency is read from the fitted curve at half-maximal effect
Outline: as §3

[7] = qHTS of pediatric cancer cell lines to identify multiple opportunities for drug repurposing: Primary screen for Rh30 cells (AID 1347107); also: series mostly up to about 46 µM; nearly all actives have a fitted effect of over 75% in size
Outline: as §2

[8] = qHTS of pediatric cancer cell lines to identify multiple opportunities for drug repurposing: Confirmatory screen for NB1643 cells (AID 1347109); also: nearly all actives have a fitted effect of over 45% in size; also: potency is read from the fitted curve at half-maximal effect
Outline: as §2

[9] = qHTS of pediatric cancer cell lines to identify multiple opportunities for drug repurposing: Confirmatory screen for SK-N-MC cells (AID 1347111);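 also: potency is read from the fitted curve at half-maximal effect; cells exposed to compound for 48 h before the readout; nearly all actives have a fitted effect of over 70% in size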
Outline: as §1

[10] = qHTS of pediatric cancer cell lines to identify multiple opportunities for drug repurposing: Primary screen for NB-EBc1 cells (AID 1347095); also: potency is read from the fitted curve at half-maximal effect
Outline: (§4)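 Plated cells (500-1,000 per well, growth media) were allowed to settle for 5 hours, treated with compound dilutions for 48 hours, then lysed with CellTiter-Glo for 15 min at room temperature before luminescence reading.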

[11] = qHTS of pediatric cancer cell lines to identify multiple opportunities for drug repurposing: Primary screen for Saos-2 cells (AID 1347097); also: nearly all actives have a fitted effect of over 40% in size; also: potency is read from the fitted curve at half-maximal effect
Outline: as §4

[12] = qHTS of pediatric cancer cell lines to identify multiple opportunities for drug repurposing: Primary screen for NB1643 cells (AID 1347099); also: nearly all actives have a fitted effect of over 50% in size; also: potency is read from the fitted curve at half-maximal effect
Outline: as §4

[13] = qHTS of pediatric cancer cell lines to identify multiple opportunities for drug repurposing: Primary screen for LAN-5 cells (AID 1347100); also: potency is read from the fitted curve at half-maximal effect
Outline: as §2

[14] = qHTS of pediatric cancer cell lines to identify multiple opportunities for drug repurposing: Primary screen for Rh18 cells (AID 1347102); also: nearly all actives have a fitted effect of over 65% in size; also: potency is read from the fitted curve at half-maximal effect
Outline: as §2

[15] = qHTS of pediatric cancer cell lines to identify multiple opportunities for drug repurposing: Primary screen for RD cells (AID 1347104); also: nearly all actives have a fitted effect of over 55% in size; also: potency is read from the fitted curve at half-maximal effect
Outline: as §4

[16] = qHTS of pediatric cancer cell lines to identify multiple opportunities for drug repurposing: Primary screen for MG 63 (6-TG R) cells (AID 1347105); also: nearly all actives have a fitted effect of over 50% in size; also: potency is read from the fitted curve at half-maximal effect
Outline: as §4

[17] = qHTS of pediatric cancer cell lines to identify multiple opportunities for drug repurposing: Primary screen for Rh41 cells (AID 1347108); also: nearly all actives have a fitted effect of over 70% in size; also: potency is read from the fitted curve at half-maximal effect
Outline: as §4

[18] = qHTS of pediatric cancer cell lines to identify multiple opportunities for drug repurposing: Confirmatory screen for A673 cells (AID 1347110); also: potency is read from the fitted curve at half-maximal effect; nearly all actives have a fitted effect of over 65% in size
Outline: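 A673 cells seeded at 500-1,000 cells/well, rested 5 h, then dosed; primary MIPE 11-point (0.78 nM to 46 µM), NPC (0.59 nM to 46 µM); confirmatory 11-point. CellTiter-Glo luminescence after 48 h.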

[19] = qHTS of pediatric cancer cell lines to identify multiple opportunities for drug repurposing: Primary screen for control Hh wild type fibroblast cells (AID 1347106);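 also: series mostly up to about 46 µM; a drop in luminescence marks cytotoxicity and a rise apparent proliferation; nearly all actives have a fitted effect of over 55% in size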
Outline: as §2

[20] = qHTS of pediatric cancer cell lines to identify multiple opportunities for drug repurposing: Primary screen for BT-37 cells (AID 1347094); also: series mostly up to about 57 µM
Outline: as §4

Row | SMILES | Potency [1] | Potency [2] | Potency [3] | Potency [4] | Potency [5] | Potency [6] | outcome [7] | Potency [8] | Potency [9] | Potency [10] | Potency [11] | Potency [12] | Potency [13] | Potency [14] | Potency [15] | Potency [16] | Potency [17] | Potency [18] | Potency [19] | Potency [20]
1 | CC(C)NCC(O)c1ccc(O)c(O)c1 (stereo not given) | 1.18 µM (active) | 935 nM (active) | inactive | inactive | inactive | inactive | inactive | inactive | 2.33 µM (active) | – | – | – | – | – | – | – | – | – | – | –
2 | O=C(Nc1ccc([N+](=O)[O-])cc1Cl)c1cc(Cl)ccc1O | 4.69 µM (active) | 1.3 µM (active) and 833 nM (active) | – | – | 1.69 µM (active) and 1.93 µM (active) | 1.51 µM (active) and 863 nM (active) | inactive | 1.62 µM (active) | 4.07 µM (active) | 4.11 µM (active) and 743 nM (active) | 2.31 µM (active) and 1.18 µM (active) | 820 nM (active) and 590 nM (active) | 1.3 µM (active) and 935 nM (active) | 3.72 µM (active) | 3.26 µM (active) and 1.48 µM (active) | 3.66 µM (active) and 1.18 µM (active) | 2.35 µM (active) | 5.12 µM (active) | – | –
3 | CNCCCC12CCC(c3ccccc31)c1ccccc12 | 21.1 µM (active) and 23.5 µM (active) | 23500 nM (active) | – | 13.7 µM (active) | – | 27.6 µM (active) and 24.3 µM (active) | inactive | – | – | inactive | 26.4 µM (active) | – | inactive | 18.8 µM (active) and 18.7 µM (active) | 29.6 µM (active) | 16.8 µM (active) | – | – | inactive | –
4 | COc1nc(C)nc(Cl)c1NC1=NCCN1 | inactive | inactive | inactive | inactive | inactive | inactive | inactive | – | – | inactive | inactive | – | inactive | inactive | inactive | inactive | inactive | – | inactive | –
5 | O=C(C1CCCCC1)N1CC(=O)N2CCc3ccccc3C2C1 (stereo not given) | inactive | inactive | inactive | inactive | inactive | inactive | inactive | – | – | inactive | inactive | – | inactive | inactive | inactive | inactive | inactive | – | – | –
6 | CS(=O)(=O)CCNCc1ccc(-c2ccc3ncnc(Nc4ccc(OCc5cccc(F)c5)c(Cl)c4)c3c2)o1 | 74.3 nM (active) and 21.1 µM (active) | 93.5 nM (active) and 11.9 µM (active) | 18.7 µM (active) | 9.7 µM (active) | – | – | – | – | – | 3.72 µM (active) | 29.6 µM (active) | – | 16.6 µM (active) | 20.9 µM (active) | 1.32 µM (active) and 26.6 µM (active) | 5.9 µM (active) | – | 20.8 µM (active) | inactive | –
7 | NCCS(=O)(=O)O | inactive | inactive | inactive | inactive | inactive | inactive | inactive | – | – | inactive | inactive | – | inactive | inactive | inactive | inactive | inactive | – | inactive | –
8 | Cc1cc(C(C)(C)C)c(O)c(C)c1CC1=NCCN1 | inactive | – | inactive | inactive | inactive | inactive | inactive | – | – | inactive | inactive | inactive | inactive | inactive | – | inactive | inactive | – | – | inactive
9 | CN(C)c1nc(N(C)C)nc(N(C)C)n1 | inactive | – | inactive | inactive | inactive | inactive | inactive | – | – | inactive | inactive | – | inactive | inactive | inactive | inactive | inactive | – | – | inactive
10 | Cc1cnc(C(=O)NCCc2ccc(S(=O)(=O)NC(=O)NC3CCCCC3)cc2)cn1 | inactive | inactive | inactive | inactive | inactive | inactive | inactive | – | – | inactive | inactive | – | inactive | inactive | inactive | inactive | inactive | – | inactive | –
11 | CC#C[C@]1(O)CC[C@H]2[C@@H]3CCC4=CC(=O)CCC4=C3[C@@H](c3ccc(N(C)C)cc3)C[C@@]21C | 26.6 µM (active) and 118 nM (active) | 118 nM (active) | 0.935 µM (active) | 0.242 µM (active) | 685 nM (active) | 7.69 µM (active) | inactive | – | – | 0.526 µM (active) | 2.64 µM (active) | – | 16.8 µM (active) and 209 nM (active) | – | 26.6 µM (active) and 662 nM (active) | – | 0.743 µM (active) | – | inactive | –
12 | O=c1c(O)c(-c2ccc(O)c(O)c2)oc2cc(O)cc(O)c12 | 14.8 µM (active) | 8330 nM (active) | inactive | 24.1 µM (active) | – | – | inactive | – | – | 23.5 µM (active) | – | – | – | – | inactive | inactive | inactive | – | inactive | –
13 | C[C@@H]1CC(=O)NN=C1c1ccc(NN=C(C#N)C#N)cc1 | 23.5 µM (active) | – | inactive | – | 21.9 µM (active) and 27.6 µM (active) and 24.3 µM (active) | 21.7 µM (active) | inactive | – | – | – | 18.7 µM (active) | 26.4 µM (active) | – | inactive | 29.6 µM (active) | 10.6 µM (active) | – | – | – | inactive
